Potency data for 23 compounds are collected here from PubChem BioAssay (NCATS).

Results filed as inconclusive are left out. Active and inactive are the calls of the source. Calls follow the shape of the dose curve; as a rule, active = well fitted curve in the direction sought with a large enough effect; inconclusive = small, poorly fitted or top-dose-only effect, or another doubt; inactive = no such curve, though single readings can be large; an effect the other way counts as inactive or inconclusive.

Experiment [1] in a line: qHTS of pediatric cancer cell lines to identify multiple opportunities for drug repurposing: Primary screen for BT-37 cells (AID 1347094). Also: series mostly up to about 57 µM. Summed up:
(§1)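 Cells seeded at 500-1,000 cells/well in growth media, rested 5 hours at 37 degrees C, 5% CO2, then dosed; MIPE compounds at 11-point (from 0.78 nM) and NPC at 8-point (from 0.59 nM) final concentrations. Viability by CellTiter-Glo luminescence after 48 hours.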
A general note: qHTS replaces the single test concentration by a dilution series.

Experiment [2] can be described thus: qHTS of pediatric cancer cell lines to identify multiple opportunities for drug repurposing: Primary screen for NB-EBc1 cells (AID 1347095). Summed up:
as §1

Experiment [3] in a line: qHTS of pediatric cancer cell lines to identify multiple opportunities for drug repurposing: Primary screen for U-2 OS cells (AID 1347096). Also: nearly all actives have a fitted effect of over 50% in size. The gist of the method:
(§2)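 Cells (500-1,000/well) in growth media were settled 5 h at 37 degrees C, then given compounds for 48 h. Viability was read as CellTiter-Glo luminescence. Primary runs used MIPE at 11 points (0.78 nM-46 µM) and NPC at 8 points (0.59 nM-46 µM); follow-ups used 11 points.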

Experiment [4] can be described thus: qHTS of pediatric cancer cell lines to identify multiple opportunities for drug repurposing: Primary screen for Saos-2 cells (AID 1347097). Also: nearly all actives have a fitted effect of over 40% in size. Summed up: as §1
Experiment [5] in a line: qHTS of pediatric cancer cell lines to identify multiple opportunities for drug repurposing: Primary screen for SK-N-SH cells (AID 1347098). Also: nearly all actives have a fitted effect of over 65% in size. Also: potency is read from the fitted curve at half-maximal effect. The gist of the method: (§3)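 Cells (500-1,000/well) rested 5 h, then received compounds for 48 h; metabolically active cells were measured by CellTiter-Glo luminescence. Final concentrations spanned up to 46 µM (MIPE, 11-point) or 0.59 nM-46 µM (NPC, 8-point) in primary screens, 11-point in follow-ups.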

Experiment [6] in a line: qHTS of pediatric cancer cell lines to identify multiple opportunities for drug repurposing: Primary screen for NB1643 cells (AID 1347099). Also: nearly all actives have a fitted effect of over 50% in size. The gist of the method: as §1
Experiment [7] can be described thus: qHTS of pediatric cancer cell lines to identify multiple opportunities for drug repurposing: Primary screen for LAN-5 cells (AID 1347100). The gist of the method: as §2
Experiment [8] in a line: qHTS of pediatric cancer cell lines to identify multiple opportunities for drug repurposing: Primary screen for BT-12 cells (AID 1347101). Also: nearly all actives have a fitted effect of over 25% in size. The gist of the method:
as §3

Experiment [9] in a line: qHTS of pediatric cancer cell lines to identify multiple opportunities for drug repurposing: Primary screen for Rh18 cells (AID 1347102). Also: nearly all actives have a fitted effect of over 65% in size. Summed up: as §2
Experiment [10] is described as follows: qHTS of pediatric cancer cell lines to identify multiple opportunities for drug repurposing: Primary screen for OHS-50 cells (AID 1347103). Also: nearly all actives have a fitted effect of over 40% in size. Summed up:
as §3

For `CN1C(=O)NC(=O)C(C)(C2=CCCCC2)C1=O` (configuration not stated), the Potency result in experiment [1], in experiment [2], in [3], in experiment [4], in experiment [5] and in experiment [6] was “inactive” each time. The Potency entry in [7], in experiment [8], in [9] and in experiment [10] was “inactive” each time.
On to `O=[N+]([O-])O[C@H]1CO[C@H]2[C@@H]1OC[C@H]2O[N+](=O)[O-]`, for which the Potency result in experiment [1], in experiment [2], in experiment [3], in experiment [4], in experiment [5] and in experiment [6] was “inactive” in each case. In addition, the Potency entry in experiment [7], in experiment [8], in [9] and in [10] was “inactive” each time.
`CNC(C)(C)Cc1ccccc1`: the Potency entry in experiment [1], in experiment [2], in experiment [3], in experiment [4], in experiment [5] and in experiment [6] was “inactive” throughout. Also, the Potency result in experiment [7], in experiment [8], in [9] and in [10] was “inactive” throughout.
`COc1cc(CC(C)N)cc(OC)c1OC` (configuration not stated): the Potency result in [1], in experiment [2], in [3], in experiment [4], in experiment [5] and in experiment [6] was “inactive” each time. Also, the Potency entry in experiment [7], in experiment [8], in experiment [9] and in experiment [10] was “inactive” in each case.
As to `COP(=S)(OC)Oc1ccc(SC)c(C)c1`, the Potency result in experiment [1], in [2], in experiment [3], in experiment [4], in experiment [5] and in experiment [6] was “inactive” in each case. Further, the Potency result in [7], in [8], in [9] and in experiment [10] was “inactive” each time.
Take `C#C[C@]1(O)CC[C@H]2[C@@H]3CCC4=CC(=O)CC[C@]4(C)[C@H]3CC[C@@]21C`: the Potency entry in [1], in experiment [2], in experiment [3], in experiment [4], in [5] and in experiment [6] was “inactive” throughout. Also, the Potency result in experiment [7], in experiment [8], in [9] and in [10] was “inactive” throughout.
As for `CCC(C)(C)c1ccc(O)cc1`, the Potency result in experiment [1], in [2], in experiment [3], in experiment [4], in [5] and in [6] was “inactive” in each case. Besides, the Potency result in experiment [7], in experiment [8] and in [9] was “inactive” in each case.
Turning to `CC(C)(C)NCC(O)c1cc(Cl)c(N)c(C(F)(F)F)c1` (configuration not stated), the Potency entry in [1], in experiment [2], in experiment [3], in experiment [4], in experiment [5] and in experiment [6] was “inactive” each time. Moreover, the Potency result in experiment [7], in experiment [8], in [9] and in experiment [10] was “inactive” each time.
Consider `NC(=O)c1cc([N+](=O)[O-])cc([N+](=O)[O-])c1`, for which the Potency entry in [1], in [2], in experiment [3], in experiment [4], in experiment [5] and in experiment [6] was “inactive” each time. Also, the Potency entry in [7], in experiment [8], in experiment [9] and in experiment [10] was “inactive” throughout.
In the case of `O=C(O)c1ccc(=O)[nH]c1`, the Potency entry in experiment [1], in [2], in experiment [3], in experiment [4], in experiment [5] and in [6] was “inactive” throughout. Moreover, the Potency result in experiment [7], in experiment [8], in experiment [9] and in experiment [10] was “inactive” each time.
For `CCN(CC)CCc1c[nH]c2ccccc12`, the Potency entry in experiment [1], in [2], in [3], in experiment [4], in [6] and in experiment [7] was “inactive” each time. Besides, the Potency entry in experiment [8] and in experiment [9] was “inactive” throughout. Also, in experiment [5], the Potency is 37 µM (active).
`c1ccc(N2CCNCC2)cc1`: the Potency entry in [1], in [2], in experiment [3], in experiment [4], in [5] and in experiment [6] was “inactive” throughout. Besides, the Potency result in experiment [7], in [8], in experiment [9] and in experiment [10] was “inactive” each time.
For `C[C@H]1[C@@H]2Cc3ccc(O)cc3[C@@]1(C)CCN2C`, the Potency result in [1], in experiment [2], in experiment [3], in experiment [4], in experiment [5] and in [6] was “inactive” throughout. For the same compound, the Potency result in experiment [7], in experiment [8] and in experiment [9] was “inactive” throughout.
Regarding `CCC(C)C(C)(COC(N)=O)COC(N)=O` (configuration not stated), the Potency result in experiment [1], in [2], in [3], in experiment [4], in [5] and in [6] was “inactive” each time. Further, the Potency result in experiment [7], in experiment [8], in experiment [9] and in [10] was “inactive” each time.
Take `CC(=O)C1CCOC1=O` (configuration not stated): the Potency entry in [1], in [2], in experiment [3], in [4], in experiment [5] and in experiment [6] was “inactive” throughout. Further, the Potency entry in [7], in experiment [8], in experiment [9] and in experiment [10] was “inactive” each time.
Turning to `CN(C)CCc1c[nH]c2cccc(OP(=O)(O)O)c12`, the Potency entry in experiment [1], in experiment [2], in experiment [3], in experiment [4], in experiment [5] and in experiment [6] was “inactive” in each case. For the same compound, the Potency result in [7], in experiment [8], in experiment [9] and in experiment [10] was “inactive” in each case.
`CCOC(=O)CC(SP(=S)(OC)OC)C(=O)OCC` (configuration not stated): the Potency entry in [1], in experiment [2], in experiment [3], in experiment [4], in [5] and in [6] was “inactive” each time. For the same compound, the Potency entry in experiment [7], in experiment [8], in [9] and in [10] was “inactive” throughout.
Turning to `CC(=O)OCC1=C(C(=O)O)N2C(=O)[C@@H](N)[C@H]2SC1`, the Potency result in experiment [1], in experiment [2], in experiment [3], in experiment [4], in experiment [5] and in experiment [6] was “inactive” in each case. Further, the Potency result in experiment [7], in experiment [8], in experiment [9] and in experiment [10] was “inactive” in each case.
As for `COP(=S)(OC)Oc1ccc(S(=O)(=O)N(C)C)cc1`, the Potency entry in experiment [1], in experiment [2], in experiment [3], in [4], in experiment [5] and in experiment [6] was “inactive” throughout. Also, the Potency entry in [7], in [8], in experiment [9] and in [10] was “inactive” throughout.
As to `O=c1[nH]oc2c1CCNC2`, the Potency result in experiment [1], in [2], in experiment [3], in experiment [4], in [5] and in [6] was “inactive” each time. In addition, the Potency result in experiment [7], in experiment [8], in experiment [9] and in [10] was “inactive” in each case.
As to `C=C(C)[C@H]1CN[C@H](C(=O)O)[C@H]1CC(=O)O`, the Potency entry in experiment [1], in [2], in experiment [3], in experiment [4], in [5] and in [6] was “inactive” throughout. The Potency entry in experiment [7], in experiment [8], in experiment [9] and in [10] was “inactive” in each case.
Regarding `c1ccc(CN2CCNCC2)cc1`, the Potency entry in [1], in experiment [2], in [3], in [4], in experiment [5] and in experiment [6] was “inactive” in each case. The Potency entry in [7], in experiment [8], in experiment [9] and in experiment [10] was “inactive” throughout.
For the compound `CCC1(c2ccc(N)cc2)CCC(=O)NC1=O` (configuration not stated), the Potency entry in experiment [1], in experiment [2], in experiment [3], in experiment [4], in experiment [5] and in [6] was “inactive” in each case. Moreover, the Potency result in experiment [7], in experiment [8], in experiment [9] and in experiment [10] was “inactive” in each case.
